Experimental data published in PubChem BioAssay (NCI).
About 83,000 compounds went through this panel and 20% of them were active in at least one assay; those are over-represented in the sample as a whole.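 Treatment: one concentration, 48 hours, 96-well format. Scoring: percent growth, with anything below 10 considered active.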 Unmarked numbers belong to inactive results. Active and inactive are the calls of the source.

Key:
Test in all cases: NCI-60 one-dose screen, 48 h (100 = growth as untreated, 0 = no growth, -100 = all killed)
Details in all cases: 10 µM unless noted
SR leukemia = test system: SR leukemia
OVCAR-8 ovarian = test system: OVCAR-8 ovarian
OVCAR-5 ovarian = test system: OVCAR-5 ovarian
OVCAR-4 ovarian = test system: OVCAR-4 ovarian
SK-OV-3 ovarian = test system: SK-OV-3 ovarian
IGROV1 ovarian = test system: IGROV1 ovarian
OVCAR-3 ovarian = test system: OVCAR-3 ovarian
HS 578T breast = test system: HS 578T breast
NCI/ADR-RES ovarian = test system: NCI/ADR-RES ovarian
T-47D breast = test system: T-47D breast
BT-549 breast = test system: BT-549 breast
MDA-MB-435 melanoma = test system: MDA-MB-435 melanoma
SW-620 colon = test system: SW-620 colon
MCF7 breast = test system: MCF7 breast
HCT-116 colon = test system: HCT-116 colon
HCC-2998 colon = test system: HCC-2998 colon
KM12 colon = test system: KM12 colon
RPMI-8226 leukemia = test system: RPMI-8226 leukemia

## CC(=O)/C(=C\c1c(-c2ccccc2)[nH]c2ccccc12)S(=O)(=O)c1ccccc1
SR leukemia
  growth: -35.9% (active)
OVCAR-8 ovarian
  growth: 12.4%
OVCAR-5 ovarian
  growth: 1.33% (active)
OVCAR-4 ovarian
  growth: 17.7%
SK-OV-3 ovarian
  growth: 19.3%
IGROV1 ovarian
  growth: -5.76% (active)
OVCAR-3 ovarian
  growth: -36.6% (active)
HS 578T breast
  growth: 8.54% (active)
NCI/ADR-RES ovarian
  growth: -5.66% (active)
T-47D breast
  growth: 13%
BT-549 breast
  growth: 16.9%
MDA-MB-435 melanoma
  growth: 5.41% (active)
SW-620 colon
  growth: 12.1%
MCF7 breast
  growth: 10.1%
HCT-116 colon
  growth: 9.03% (active)
HCC-2998 colon
  growth: 4.79% (active)
KM12 colon
  growth: -10.1% (active)

## COC(=O)c1cc(O)c2cc3c(cc2c1-c1cc(OC)c(OC)c(OC)c1)OCO3
SR leukemia
  growth: 24.3%
RPMI-8226 leukemia
  growth: 4.51% (active)
OVCAR-8 ovarian
  growth: 45.8%
OVCAR-4 ovarian
  growth: 71.3%
SK-OV-3 ovarian
  growth: 22.2%
IGROV1 ovarian
  growth: 44%
OVCAR-3 ovarian
  growth: 8.41% (active)
HS 578T breast
  growth: -2% (active)
NCI/ADR-RES ovarian
  growth: 3.4% (active)
T-47D breast
  growth: 25.9%
MDA-MB-435 melanoma
  growth: 2.84% (active)
SW-620 colon
  growth: 17.8%
MCF7 breast
  growth: 21.9%
HCT-116 colon
  growth: 20.8%
HCC-2998 colon
  growth: 52.3%
KM12 colon
  growth: 25.7%

## CC(=O)OC1/C=C\CC/C=C\C1 (stereo unspecified)
SR leukemia
  growth: 104%
RPMI-8226 leukemia
  growth: 101%
OVCAR-8 ovarian
  growth: 98.8%
OVCAR-4 ovarian
  growth: 107%
SK-OV-3 ovarian
  growth: 105%
IGROV1 ovarian
  growth: 110%
OVCAR-3 ovarian
  growth: 115%
HS 578T breast
  growth: 101%
NCI/ADR-RES ovarian
  growth: 122%
BT-549 breast
  growth: 110%
MDA-MB-435 melanoma
  growth: 103%
SW-620 colon
  growth: 101%
MCF7 breast
  growth: 106%
HCT-116 colon
  growth: 107%
HCC-2998 colon
  growth: 129%
KM12 colon
  growth: 103%

## CCc1c(C)c2ccc(OCC(=O)N=Nc3c(O)[nH]c4ccccc34)c(C)c2oc1=O
SR leukemia
  growth: 8.17% (active)
RPMI-8226 leukemia
  growth: -3.81% (active)
OVCAR-8 ovarian
  growth: -11.3% (active)
OVCAR-4 ovarian
  growth: -21.7% (active)
SK-OV-3 ovarian
  growth: 80.9%
IGROV1 ovarian
  growth: 7.99% (active)
HS 578T breast
  growth: -5.77% (active)
NCI/ADR-RES ovarian
  growth: 47.7%
T-47D breast
  growth: -53.3% (active)
BT-549 breast
  growth: 11.3%
MDA-MB-435 melanoma
  growth: 0.887% (active)
SW-620 colon
  growth: -29.2% (active)
MCF7 breast
  growth: -4.72% (active)
HCT-116 colon
  growth: -7.72% (active)
HCC-2998 colon
  growth: -2.02% (active)
KM12 colon
  growth: -23.4% (active)

## O=[N+]([O-])c1ccc(-c2ncc(-c3ccc(O)cc3O)[nH]2)cc1
SR leukemia
  growth: -28.9% (active)
OVCAR-8 ovarian
  growth: 101%
OVCAR-5 ovarian
  growth: 125%
OVCAR-4 ovarian
  growth: 104%
SK-OV-3 ovarian
  growth: 116%
IGROV1 ovarian
  growth: 97.6%
OVCAR-3 ovarian
  growth: 105%
HS 578T breast
  growth: 70.9%
NCI/ADR-RES ovarian
  growth: 115%
T-47D breast
  growth: 102%
MDA-MB-435 melanoma
  growth: 121%
SW-620 colon
  growth: 106%
MCF7 breast
  growth: 90.3%
HCC-2998 colon
  growth: 123%
KM12 colon
  growth: 112%

## O=S(=O)(O)c1ccc2c(c1)Sc1cc(S(=O)(=O)O)ccc1O2
SR leukemia
  growth: 107%
RPMI-8226 leukemia
  growth: 101%
OVCAR-8 ovarian
  growth: 104%
OVCAR-4 ovarian
  growth: 110%
SK-OV-3 ovarian
  growth: 107%
IGROV1 ovarian
  growth: 112%
OVCAR-3 ovarian
  growth: 122%
NCI/ADR-RES ovarian
  growth: 104%
T-47D breast
  growth: 110%
BT-549 breast
  growth: 127%
MDA-MB-435 melanoma
  growth: 92.6%
SW-620 colon
  growth: 104%
MCF7 breast
  growth: 106%
HCT-116 colon
  growth: 106%
HCC-2998 colon
  growth: 102%
KM12 colon
  growth: 108%

## O=C(Nc1ccc(Cl)cn1)C1(c2ccccc2)CCCCC1
SR leukemia
  growth: -14.5% (active)
OVCAR-8 ovarian
  growth: 113%
OVCAR-5 ovarian
  growth: 102%
OVCAR-4 ovarian
  growth: 91.6%
SK-OV-3 ovarian
  growth: 117%
IGROV1 ovarian
  growth: 534%
OVCAR-3 ovarian
  growth: 118%
HS 578T breast
  growth: 107%
NCI/ADR-RES ovarian
  growth: 125%
T-47D breast
  growth: 94.7%
BT-549 breast
  growth: 98.4%
MDA-MB-435 melanoma
  growth: 125%
SW-620 colon
  growth: 96.6%
MCF7 breast
  growth: 96.3%
HCT-116 colon
  growth: 117%
HCC-2998 colon
  growth: 99.1%
KM12 colon
  growth: 101%

## COc1ccc2cc(C(C)C(=O)Nc3ccc(S(=O)(=O)Nc4cc(C)on4)cc3)ccc2c1 (stereo unspecified)
SR leukemia
  growth: 100%
RPMI-8226 leukemia
  growth: 96.6%
OVCAR-8 ovarian
  growth: 95.8%
OVCAR-4 ovarian
  growth: 100%
SK-OV-3 ovarian
  growth: 101%
IGROV1 ovarian
  growth: 114%
OVCAR-3 ovarian
  growth: 110%
NCI/ADR-RES ovarian
  growth: 105%
T-47D breast
  growth: 84.8%
MDA-MB-435 melanoma
  growth: 105%
MCF7 breast
  growth: 102%
HCT-116 colon
  growth: 96.5%
KM12 colon
  growth: 110%

## COC(=O)/C=C/c1cc(O)c2oc(-c3ccc(O)c(O)c3)c(C(=O)OC)c2c1
SR leukemia
  growth: 22%
OVCAR-8 ovarian
  growth: 18.5%
OVCAR-5 ovarian
  growth: 43.6%
OVCAR-4 ovarian
  growth: 42.8%
IGROV1 ovarian
  growth: 32.4%
OVCAR-3 ovarian
  growth: 11.7%
HS 578T breast
  growth: 18.3%
NCI/ADR-RES ovarian
  growth: -3.33% (active)
BT-549 breast
  growth: 46.6%
MDA-MB-435 melanoma
  growth: -37.1% (active)
SW-620 colon
  growth: 14.8%
MCF7 breast
  growth: 9.36% (active)
HCT-116 colon
  growth: 24.5%
HCC-2998 colon
  growth: 47.2%
KM12 colon
  growth: 13.8%

## O=C(Nc1ccc(-n2cc(-c3ccncc3)c(-c3ccc(Cl)c(O)c3)n2)cc1)c1cc(C(F)(F)F)cc(C(F)(F)F)c1
SR leukemia
  growth: 23.9%
OVCAR-8 ovarian
  growth: 65.4%
OVCAR-5 ovarian
  growth: 84.5%
OVCAR-4 ovarian
  growth: 70%
SK-OV-3 ovarian
  growth: 72.4%
IGROV1 ovarian
  growth: 70.5%
OVCAR-3 ovarian
  growth: 53.2%
HS 578T breast
  growth: -4.23% (active)
NCI/ADR-RES ovarian
  growth: 72.9%
T-47D breast
  growth: 47.9%
SW-620 colon
  growth: 81.4%
MCF7 breast
  growth: 30.3%
HCT-116 colon
  growth: 33.6%
HCC-2998 colon
  growth: 74.2%
KM12 colon
  growth: 28%
